IL-1B inflam inh: qHTS for Inhibitors of Inflammasome Signaling: IL-1-beta AlphaLISA Primary Screen | THP-1 LPS/ATP IL-1B secretion, AlphaLISA, 16 h; stronger effect = lower value | actives 4.7% (n = 360,000) | activity change, % at 57.5 µM; in the data active means activity change below about -50%; inconclusive means mostly about -30% to -49%
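Secreted IL-1B measured by AlphaLISA bead assay after 16 h compound exposure of THP-1 cells; compounds (final up to 57.5 uM) added 1 h before LPS (250 ng/mL) and ATP (1.25 mM) stimulation; lower signal means less secretion.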
Gal4-VP16 FLuc: VP16 counterscreen qHTS for inhibitors of ROR gamma transcriptional activity; Drosophila S2 Gal4-VP16 UAS-luciferase, luminescence, 20 h; Potency, µM (top dose mostly 53.6 µM), inactives show at the top dose activity, negative = inhibition, actives largely listed as inhibitors; actives 3.5% (n = 310,000); AID 2546, 2010;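 further: Gal4-VP16 expression switched on by copper sulfate through the metallothionein promoter; potency means the concentration at half of the fitted maximal effect; nearly all actives have a fitted effect of over 50% in size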
TDP1 cell noCPT: qHTS for Inhibitors of human tyrosyl-DNA phosphodiesterase 1 (TDP1): qHTS in cells in absence of CPT | actives 15% (n = 420,000) | Potency, µM (series often up to 46.2 µM), without a hit: at the top dose activity change, negative = growth inhibition, usual class: inhibitors | DT40 Tdp1-/- hTDP1 cells, no CPT, ATP luminescence, 48 h; further: potency means the concentration at half of the fitted maximal effect; nearly all actives have a fitted effect of over 55% in size
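Readout: luminescence from CellTiter-Glo after 30 min in the dark at RT. Cells: DT40 Tdp1-/- with stable hTDP1, 400/well. Exposure: compounds alone, ≥48 hr, 37 °C.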
RORgamma inh: qHTS for inhibitors of ROR gamma transcriptional activity | Nuclear receptor ROR-gamma (Mus musculus), P51450 | Drosophila S2 Gal4-RORgamma UAS-luciferase reporter, 20 h | Potency, µM (titrated, usually from 53.6 µM), without a hit: at the top dose activity change, negative = inhibition, actives largely listed as inhibitors | actives 5.4% (n = 310,000) | AID 2551, 2010; further: potency means the concentration at half of the fitted maximal effect; nearly all actives have a fitted effect of over 60% in size
Target sequence (P51450 whole entry, looked up, the tested form may be a part): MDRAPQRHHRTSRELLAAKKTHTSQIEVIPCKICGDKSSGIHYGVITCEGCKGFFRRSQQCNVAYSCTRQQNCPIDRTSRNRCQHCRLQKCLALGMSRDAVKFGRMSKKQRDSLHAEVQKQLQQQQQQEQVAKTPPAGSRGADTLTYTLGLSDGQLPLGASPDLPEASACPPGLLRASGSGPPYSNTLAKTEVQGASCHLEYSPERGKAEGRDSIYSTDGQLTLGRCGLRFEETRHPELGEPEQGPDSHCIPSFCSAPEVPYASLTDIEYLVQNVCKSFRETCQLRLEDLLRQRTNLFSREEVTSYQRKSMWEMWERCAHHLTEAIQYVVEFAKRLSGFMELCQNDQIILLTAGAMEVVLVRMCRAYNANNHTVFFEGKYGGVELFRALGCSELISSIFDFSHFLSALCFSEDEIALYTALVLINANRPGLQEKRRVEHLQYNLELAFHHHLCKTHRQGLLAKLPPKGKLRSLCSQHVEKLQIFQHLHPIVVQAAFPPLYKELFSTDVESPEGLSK
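Stable Schneider cell line, Gal4 DNA-binding domain fused to ROR gamma, UAS-luciferase. Cmpd 1 hr RT → CuSO4 700 uM final → 20 hr RT → luciferase reagent 10 min → luminescence.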
DT40 TDP1 CPT: qHTS for Inhibitors of human tyrosyl-DNA phosphodiesterase 1 (TDP1): qHTS in cells in presence of CPT | chicken DT40 Tdp1-/-;hTDP1 cells + 20 nM CPT, ATP luminescence, 48 h | Potency, µM (series often up to 46.2 µM), without a hit: at the highest dose activity change, negative = growth inhibition, actives largely listed as inhibitors | actives 12% (n = 420,000); further: potency means the concentration at half of the fitted maximal effect; nearly all actives have a fitted effect of over 55% in size
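Chicken DT40 Tdp1-/- cells stably complemented with human TDP1 were seeded at 400 cells/well in medium containing 20 nM camptothecin, exposed to pin-transferred compounds, and grown at 37 °C for at least 48 hr. Viability was read as ATP luminescence.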
ELG1 DNA repair: qHTS screen for small molecules that inhibit ELG1-dependent DNA repair in human embryonic kidney (HEK293T) cells expressing luciferase-tagged ELG1; HEK293T ELG1-luciferase reporter, luminescence, 16 h; DNA damage induced by 5-fluorouridine; Potency, µM (titrated, usually from 46.1 µM), for inactives: at the top dose activity change, negative = inhibition, actives largely listed as inhibitors; actives 2.3% (n = 330,000); AID 504467, 2011; further: potency means the concentration at half of the fitted maximal effect; nearly all actives have a fitted effect of over 55% in size
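Reporter activity after DNA damage by 5-fluorouridine is monitored. Compound-treated cells incubate 16 hr at 37 °C, then ONE-Glo is added for 30 min before luminescence reading.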
Numbers without * were called inactive; u = inconclusive; x = no result given; [ ] = remark or other dose. Most compounds without a hit are left out; they make up all but 21% or so of the library. Unless noted, the call rests on the fitted dose curve; in most records, active means well fitted curve in the direction sought with a large enough effect; inconclusive means small, poorly fitted or top-dose-only effect, or another doubt; inactive means no such curve, though single readings can be large; an effect the other way counts as inactive or inconclusive. On the % scale 0 is the no-effect control and ±100 the full control effect.

SMILES	IL-1B inflam inh	Gal4-VP16 FLuc	TDP1 cell noCPT	RORgamma inh	DT40 TDP1 CPT	ELG1 DNA repair
C[C@H](O)[C@@H]1C(=O)N2CCc3ccc(-c4ccccc4)cc3[C@@H]2C[C@@H]1N(C)C(=O)Nc1cc(Cl)cc(Cl)c1	u	x	-22.9%	x	-19.4%	x
Cc1ccc(F)cc1NC(=S)NCCc1ccccc1	-15.3	-92.0%	25.9µM*	u	u	-8.2%
O=C(OCC(=O)N1CCCC1)c1ccccc1C(=O)c1ccccc1	-8.6	x	2.1%	x	-11.0%	u
COc1cc(-c2noc(C3CCCN(C(=O)c4c(F)cccc4F)C3)n2)cc(OC)c1OC (stereo not given)	-15.9	2.1%	20.6µM*	3.2%	u	u
CC1CCc2nc(-c3cc4c(ccc5ccccc54)oc3=O)sc2C1 (stereo not given)	x	x	-15.8%	x	8.7%	x
COc1ccc(-c2noc(C3CCCN(C(=O)c4c(F)cccc4F)C3)n2)cc1OC (stereo not given)	-16.7	u	u	-7.5%[1.91 µM]	u	u
C#CCCCCCCCCCCCC(O)CC(O)COC(C)=O (stereo not given)	x	-17.9%	u	-18.6%	u	x
Cc1ccc(-c2cc(-c3ccccc3)nc(N(C)N)n2)cc1	-2.1	u	u	12.6µM*	u	-1.9%
COc1ccc(-c2ccc3[nH]c4c(c3c2)CCN2C(=O)[C@@H]([C@H](C)O)[C@@H](N(C)C(=O)Nc3ccc(F)cc3)C[C@@H]42)cc1	u	x	11.6µM*	x	u	x
O=C(Nc1nc2ccccc2[nH]1)c1cccc([N+](=O)[O-])c1	-3.6	u	u	0.891µM*	-3.2%	u
Cc1cccc(OCC(=O)Nc2ccc3c4c(cccc24)CC3)c1C	33.3	-29.0%	8.2µM*	-3.9%	11.6µM*	u
CCCCCCSc1cccc(-c2nc3ccc(C)cn3c2NCc2ccccc2)c1	-60.5*	x	20.6µM*	x	23.1µM*	-24.4%
COc1ccc(C(CC(=O)N2CCCCC2)c2c(OC)cc(OC)c3c(-c4ccccc4)cc(=O)oc23)cc1 (stereo not given)	-19.0	6.2%	u	2.9%	u	0.0%
O=C(CCN1C(=O)[C@@H]2Cc3ccccc3CN2C1=O)Nc1cccc(F)c1	-17.4	-3.6%	4.8%	-0.7%	-22.4%	-0.1%
CN(Cc1ccccc1)CC(O)COc1ccc(CNCc2ccc(Cl)s2)cc1 (stereo not given)	-80.1*	-10.3%	16.4µM*	3.7%	u	5.2%
O=C(C1CCCN(S(=O)(=O)c2ccccc2[N+](=O)[O-])C1)N1CCN(c2ccccc2)CC1 (stereo not given)	-16.0	-14.8%	u	u	-21.0%	u
Cn1ccc2c(-c3ccc4c(c3)OCCO4)cc3c(c21)C1CCC3O1 (stereo not given)	10.8	x	-29.6%	x	2.4%	x
COc1ccc(C2=NN(c3nc(-c4ccc(CNC(C)=O)cc4)cs3)C(c3ccco3)C2)cc1 (stereo not given)	-18.1	-7.1%	18.4µM*	-14.0%	20.6µM*	5.5%
CC(C)(C)c1cc(S(=O)(=O)CCc2ccncc2)cc(C(C)(C)C)c1F	7.9	-9.5%	u	-4.4%	-11.2%	3.9%
CCOC(=O)CSc1nc2ccc(NC(=O)COc3ccccc3)cc2s1	x	x	-18.9%	x	u	x
O=C(Nc1ccccc1C(=O)N1CCN(c2cccc(Cl)c2)CC1)C1=CSCCO1	-13.9	0.3%	20.6µM*	19.4%	11.4%	u
O=C(Nc1cccc(Cl)c1)c1ccc(F)c(S(=O)(=O)N2CCN(c3ccccn3)CC2)c1	-3.8	-2.9%	18.4µM*	u	23.1µM*	13µM*
O=C(CCNc1cccc(C(F)(F)F)c1)c1ccco1	-3.0	-5.1%	16.4µM*	15.2%	20.6µM*	6.8%
